Experimental data as given in paper PMC5540273 (PLoS ONE, 2017).

These compounds were tested on MARK1. Details: concentration: 1 μM, replicates: in singlicate; n = 1.
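Note: KINOMEscan kinase panel screen.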

Row | SMILES | %Inh [%]
1 | CNc1nccc(-c2c(-c3ccc(F)cc3)ncn2C2CCN(C)CC2)n1 [SB-222903] | 0
2 | CCn1c(-c2ccncc2)nc2cnccc21 [SB-735216] | 16
3 | Clc1cc(Nc2ncnc3cc[nH]c23)ccc1OCc1ccccn1 | 13
4 | CN1CCC(n2cnc(-c3ccc(F)cc3)c2-c2ccnc(NC3CCNCC3)n2)CC1 [SB-229482] | 8
5 | Fc1ccc(-c2ncn(CCCNCc3ccccc3)c2-c2ccncc2)cc1 | 0
6 | Cc1ccc(NC(=O)c2cccc(C#N)c2)cc1-c1ccc(C(=O)Nc2ccncc2)cc1 [GSK1398463] | 0
7 | O=C(c1ccc(-c2cc(-c3c[nH]nc3-c3ccccn3)ccn2)cc1)N1CCCC1 [GW792479] | 0
8 | Cl.c1ccc(Cn2ccc3cc(Nc4ncnc5ccccc45)ccc32)cc1 [GW275568] | 17
9 | CS(=O)(=O)CCNCc1ccc(-c2ccc3ncnc(Nc4ccc(OCc5ccccc5)c(Cl)c4)c3c2)o1.Cl [GW574783] | 0
10 | CCC(CC)(CC)n1cnc2c(N)ncnc21 [SKF-97620] | 24
11 | CC(C)(C)OC(=O)NC1CCCN(c2cc(-c3ccc4c(N)n[nH]c4c3)nc(N)n2)C1 (stereo not drawn) [GSK2286096] | 0
12 | O=C(Nc1ccccc1F)NC1CCN(c2ccnc(Nc3ccc(F)cc3)n2)C1 (stereo not drawn) [GSK1379722] | 0
13 | Cl.c1ccc(Cn2ncc3cc(Nc4ncnc5ccccc45)ccc32)cc1 [GW273749] | 0
14 | CC(=O)Nc1n[nH]c2ncc(-c3ccccc3)cc12 [SB-548492] | 11
15 | Cc1cc(N2CCC(NS(=O)(=O)c3ccc(F)cc3)CC2)nc(Nc2cccc(C#N)c2)n1.O=C(O)C(F)(F)F [GSK1653537] | 0
16 | N#Cc1ccc(Oc2ccc(Nc3ncnc4cc[nH]c34)cc2Cl)cc1 | 3
17 | CCc1nc(-c2cccc(N(C)S(=O)(=O)c3ccccc3)c2)c(-c2ccnc(Nc3ccc(N4CCN(C(C)=O)CC4)nc3)n2)s1 [GSK1645895] | 0
18 | CNc1nccc(-c2c(-c3ccc(F)cc3)ncn2CCCN2CCOCC2)n1 [SB-222516] | 0

Row | SMILES | %Inh [%]
19 | Cc1ccc(C)c(NC(=O)NCCNc2ccnc(Nc3ccc(F)cc3)n2)c1 [GSK1379878] | 0
20 | Cc1cccc(-c2nc(Nc3ccc4[nH]nnc4c3)c3ccccc3n2)n1 [GW867587] | 0
21 | COc1ccc(Nc2nccc(N3CCC(NC(=O)c4cccc(NC(C)=O)c4)C3)n2)cc1 (stereo not drawn) [GSK1379732] | 0
22 | CSc1ccc(NC2=C(c3ccccc3Cl)C(=O)NC2=O)cc1 [SB-342411] | 3
23 | C[C@@H]1CCN(C(=O)CO)C[C@@H]1N(C)c1ncnc2[nH]ccc12 | 0
24 | CSc1nn2c(=O)cc(N3CCOCC3)nc2n1Cc1cccc(Cl)c1Cl [GSK2347225] | 0
25 | COc1ccc(-c2oc3ncnc(N)c3c2-c2ccc(OC)cc2)cc1 [SB-589132] | 0
26 | COc1ccc(NC(=O)c2ccc(-c3cc(-c4nnc(C)o4)ccc3C)cc2)cc1 [GW595885] | 0
27 | COC(=O)c1c(-c2ccccc2)c2cc(Cl)ccc2c(=O)n1Cc1ccc(S(C)(=O)=O)cc1 | 0
28 | CS(=O)(=O)CCNCc1nc(-c2ccc3ncnc(Nc4ccc(OCc5cccc(F)c5)c(Cl)c4)c3c2)cs1.Cl [GW583340] | 0
29 | Cc1ccc(O)cc1Nc1cc(C(F)(F)F)nc2ccc(-c3ccncc3)cc12 [GW630823] | 0
30 | Nc1nc(-c2ccc3c(N)n[nH]c3c2)cc(N2CCC[C@@H](C(=O)Nc3ccccc3)C2)n1.O=C(O)C(F)(F)F.O=C(O)C(F)(F)F [GSK2288359] | 0
31 | CN1c2ccc(-c3ccc(C(=O)NCCO)cc3)cc2-c2[nH]ncc2S1(=O)=O | 38
32 | Oc1ccc2ncnc(Nc3ccc(OCc4ccccc4)cc3)c2c1 [GI262866] | 0
33 | Nc1nc(-c2ccccn2)c(-c2ccnc3ccccc23)s1 [GW548057] | 0
34 | FC(F)(F)c1ccc(-c2cc(-c3c[nH]nc3-c3ccccn3)ccn2)cc1 [GW599550] | 0
35 | Cn1cc(-c2ccc3c(c2)CCN3C(=O)Cc2cccc(C(F)(F)F)c2)c2c(N)ncnc21 [GSK2606414] | 6
36 | NC(=O)c1sc(-n2cnc3ccccc32)cc1OCc1ccccc1F [GSK1024306] | 0
